Sampled rows, rich in hits. Any-hit rate of the full collection: about 22%.
CYP2C19 activ – human CYP2C19 activators, primary screen, biochemical, luminescence | 96,000 tested, under 10 active | recombinant CYP2C19, luciferin-H EGE luminescence; hits give high values; 0 = fully inhibited enzyme, 1 = untreated enzyme | activation factor at 5 µM | AID 1025, 2008 | Cytochrome P450 2C19 (Homo sapiens), P33261;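 active = activation factor of at least 2 at 5 µM in the primary screen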;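 also: 0 = wells with 2.5 mM tranylcypromine and 1 = vehicle-only wells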
Target sequence (P33261 whole entry, looked up): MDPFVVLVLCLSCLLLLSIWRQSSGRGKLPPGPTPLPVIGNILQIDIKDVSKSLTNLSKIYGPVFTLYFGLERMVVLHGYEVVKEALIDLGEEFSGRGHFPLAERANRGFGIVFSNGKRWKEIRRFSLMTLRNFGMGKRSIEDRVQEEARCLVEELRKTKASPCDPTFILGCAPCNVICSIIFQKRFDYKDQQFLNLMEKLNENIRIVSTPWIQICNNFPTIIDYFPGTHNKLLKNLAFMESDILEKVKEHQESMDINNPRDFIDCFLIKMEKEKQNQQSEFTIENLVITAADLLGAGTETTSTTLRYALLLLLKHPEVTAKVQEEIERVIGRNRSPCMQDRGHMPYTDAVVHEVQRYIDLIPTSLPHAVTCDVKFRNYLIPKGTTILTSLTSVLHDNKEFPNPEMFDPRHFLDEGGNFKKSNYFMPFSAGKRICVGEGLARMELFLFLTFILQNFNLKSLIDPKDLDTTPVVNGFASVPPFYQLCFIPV
CYP2C9 inhib – blockers of cytochrome P450 2C9 activity – biochemical, luminescence, ADME assay, primary screen. P11712. CYP2C9 Supersomes, luciferin-H conversion. inhibition, % at 5 µM. 20% of 96,000 active. AID 777, 2007;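 active = blocking of liver enzyme CYP2C9 beyond about 50% at 5 µM, limit read from the data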
F-actin modifier – modifiers of F-actin cytoskeleton organization, primary screen, imaging, HUVEC, phalloidin staining, high-content imaging; 0.18% of 91,000 active; HUVEC TNFa F-actin phalloidin imaging; inhibition, % at 2 µM; AID 836, 2007;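 active = inhibition above the batch mean plus 3 SD and confirmed as a hit by visual image inspection, cut at about 30% in these data, passing the limit was not always enough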
CYP2C9 act – human CYP2C9 activators, primary screen, biochemical, luminescence; 1.4% of 96,000 active; recombinant CYP2C9, luciferin-H conversion; hits give high values; factor 1 = untreated enzyme, 0 = blocked; activation factor at 5 µM; Cytochrome P450 2C9 (Homo sapiens), P11712;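 active = activation factor of 2 or more for CYP2C9 at a 5 µM dose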;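 also: 0 = sulfaphenazole-blocked wells and 1 = vehicle-only wells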
E-sel TNF inh – E-selectin induction blockers in HUVEC – imaging, immunofluorescence, high content, primary screen | 0.71% of 120,000 active | HUVEC TNFa-induced E-selectin immunofluorescence | inhibition, % at 2 µM;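 active = inhibition above the batch mean plus 3 SD, and confirmed as a hit on visual image review, cut at about 43% in these data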;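 also: 0% = TNF-stimulated DMSO wells and 100% = unstimulated control wells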
CYP2C19 inhib – blockers of cytochrome P450 2C19 activity – biochemical, luminescence, ADME assay, primary screen. AID 778, 2007. inhibition, % at 5 µM. CYP2C19 Supersomes, luciferin-H EGE luminescence, 30 min. 21% of 96,000 active. P33261;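 active = CYP2C19 inhibition above a set limit at 5 µM in the primary screen, cut at about 50% in these data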;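 also: plate controls were negative control wells for no effect and 2.5 mM tranylcypromine positive control for full effect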
Numbers without * were called inactive; / = not tested or not shown.

SMILES	CYP2C19 activ	CYP2C9 inhib	F-actin modifier	CYP2C9 act	E-sel TNF inh	CYP2C19 inhib
COc1ccc(NC(=O)CSc2nc(N)c(C#N)cc2C#N)cc1	1.1	41	2	0.6	-27	-6
O=C(CCN1CCC(c2ccccc2)C1)c1ccccc1 (stereo not drawn)	0.1	58*	-19	0.4	3	88*
O=C(Cn1[nH]c(=O)c2ccccc2c1=O)N1CC=C(c2ccccc2)CC1	0.2	67*	19	0.3	-3	81*
O=C(Nc1cccnc1)C1CCCN1S(=O)(=O)c1ccc(Cl)c(Cl)c1 (stereo not drawn)	0.8	69*	2	0.3	-40	15
Cc1cc(C)c2c(N)c(C(=O)NCc3ccco3)sc2n1	/	/	-3	/	-23	/
C=CCNC(=S)NNC(=O)c1ccc(OCCC)cc1	/	/	0	/	-27	/
O=C(Nc1ccc(Cl)c(S(=O)(=O)Nc2ccccc2Cl)c1)c1cccs1	/	/	/	/	-1	/
CCN(CC)S(=O)(=O)c1ccc(-c2ccc(S(=O)(=O)N(CC)CC)cc2)cc1	0.9	37	2	0.6	-22	9
O=C(CSCCc1ccccn1)Nc1cccnc1	1	-5	-1	1.1	/	-3
CC1(C)Cc2c(cnn2-c2ccccc2)-c2c1c1ccccc1n2CC(O)CCl (stereo not drawn)	/	/	6	/	-1	/
Cc1cc(Cl)cc(C)c1OCCCCn1ccnc1	0	96*	/	0	-6	100*
Cc1ccc(CN2C(=O)c3ccccc3C2C(=O)NCC2CCCO2)cc1 (stereo not drawn)	0.8	32	12	0.7	-1	21
CN(c1ccc(C(=O)N2CCCCC2)cc1)S(C)(=O)=O	1.1	-16	0	1.2	0	-13
CCOC(=O)c1sc(=NC(=O)/C=C/c2ccccc2)n(C)c1C	/	/	/	/	-12	/
CO/N=C(/CNC(=O)c1ccccc1Cl)c1ccc(Cl)cc1	0.1	47	27	0.5	-18	91*
CCOc1ccc(C(=O)NC(=S)Nc2ncccc2C)cc1[N+](=O)[O-]	/	/	/	/	12	/
COc1ccccc1CNC(=O)CN(c1ccc(C)cc1)S(=O)(=O)c1c(C)n[nH]c1C	0.3	67*	-8	0.3	/	67*
COc1ccc(N(CC(=O)NC2CCCCCC2)S(=O)(=O)c2c(C)nn(C)c2C)cc1	0.7	50*	-10	0.5	8	33
O=C(CSc1n[nH]c(-c2cccs2)n1)NCc1cccs1	0.3	25	0	0.8	-15	69*
Cc1cc(C(=O)CSc2nnc(-c3ccccc3)n2Cc2ccc3c(c2)OCO3)c(C)n1C	0.9	-8	0	1.1	19	13
CC(C)CCn1c(SCc2ccc(Cl)cc2)nc2c1c(=O)[nH]c(=O)n2C	0.5	79*	5	0.2	-7	51*
CC(C)N(Cc1nc(-c2ccc(Cl)cc2)no1)C(=O)CN(C)S(=O)(=O)c1ccc(Cl)cc1	0.4	89*	16	0.1	-4	62*
O=S(=O)(c1cccc2nsnc12)N1CCN(C/C=C/c2ccccc2)CC1	0.7	16	/	0.8	-18	28
CCC(C)(C(=O)NC1CCCC1)N(C(=O)CC1NC(=O)NC1=O)c1ccc(C)cc1 (stereo not drawn)	1	-7	11	1.1	12	4
Cc1cc(-c2ccccc2)c(C#N)c(SCC(N)=O)n1	0.6	-198	-6	3*	/	41
SMILES	CYP2C19 activ	CYP2C9 inhib	F-actin modifier	CYP2C9 act	E-sel TNF inh	CYP2C19 inhib
CC(C)(C)OC(=O)NCCCCCc1nnc(SCC(=O)Nc2cccc(Cl)c2)o1	0.1	90*	-2	0.1	/	93*
CC(C)c1ccc(-c2cc(C(=O)N3N=C(C(F)F)CC3(O)C(F)F)c3ccccc3n2)cc1 (stereo not drawn)	0.9	100*	-7	0	-18	7
Cc1cc(C)c(NC(=O)c2ccc(S(=O)(=O)N3CCOCC3)cc2)c(C)c1	1.1	-3	/	1	/	-13
Cc1cc(NCc2ccncc2)ccc1Br	/	/	/	/	21	/
CCN(CC)S(=O)(=O)c1cc(NC(=O)Cn2cnc3ccccc3c2=O)ccc1C	0.6	53*	2	0.5	-15	42
CCCNS(=O)(=O)c1ccc(CCC(=O)N2CCN(c3ccc(F)cc3)CC2)cc1	/	/	/	/	6	/
Cc1cc(NCCCN2CCOCC2)n2c(nc3ccccc32)c1C#N	0.5	40	-3	0.6	20	51*
